We go through 18 compounds from PubChem BioAssay (NCI).

Structures are written as SMILES. The panel holds about 83,000 compounds, 20% with a hit somewhere; the sample as a whole holds those more often.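 Testing used 96-well plates and a 48-hour single-concentration exposure. Example: -40 means 40% of the starting cells died.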 A number with no mark means an inactive call. The source made the active and inactive calls. Rule for the calls: active = growth percent below 10; inactive = the rest.

Experiment in all cases: NCI-60 one-dose screen, 48 h (100 = growth as untreated, 0 = no growth, -100 = all killed)
Holding throughout (conditions): 10 µM unless noted

For test [1], the system named is T-47D breast.
Test [2] deals with BT-549 breast.
Test [3] relates to MDA-MB-435 melanoma.
For test [4], the system named is SW-620 colon.
Test [5] relates to MCF7 breast.
In test [6] the test system is HCT-116 colon.
The test system of test [7] is KM12 colon.
Test [8] relates to HCC-2998 colon.

As for `CCc1ccc2c(c1)N(CCO)C1=C(C(=O)OC1)C2c1cccc(Cl)c1` (stereo unspecified), the growth in test [1] is 52.1%; in test [2], 42.1%; in test [3], -57.3% (active); in test [4], 26%; in test [5], 24.5%; in test [6] it was 15.3%. Further, the growth in test [7] was 13.4%.
For `Nc1c(C(=O)Nc2cccc(Cl)c2)sc2ncc(Br)cc12`, the growth in test [1] was 62.6%; in test [2] it was 68.2%; in test [4], 61.3%; in test [5], 84.2%; in test [6] it was 23%; in test [8] it was 99.7%. For the same compound, in test [7], the growth is 63.8%.
`O=C1OCC2=C1C(c1ccc(Cl)c(Cl)c1)c1cc3c(cc1N2CCO)CCC3` (stereo unspecified): the growth is 63.3% in test [1]; 44.8% in test [2]; -38.6% (active) in test [3]; 24.5% in test [4]; 20.4% in test [5]; 18.3% in test [6]. Also, in test [7], the growth is 9.04% (active).
As for `N[C@@H](CO)C(=O)O`, the growth in test [1] was 96.9%; in test [2] it was 104%; in test [3] it was 97.4%; in test [5], 104%; in test [6], 103%; in test [8], 98.1%. Also, in test [7], the growth is 102%.
In the case of `Cc1ccc2oc(=O)cc(-c3nc4ccc([N+](=O)[O-])cc4[nH]3)c2c1`, the growth in test [1] was 25.4%; in test [2], 42.4%; in test [4], 78.1%; in test [5], 57.2%; in test [6], 8.52% (active); in test [8], 67.2%. In addition, in test [7], the growth was 59.7%.
With `Cc1nn(-c2ccc(Cl)cc2)c(=O)n1CCN1CCOCC1`, the growth is 78.3% in test [1]; 61.5% in test [2]; 84.9% in test [3]; 73.4% in test [5]; 29.5% in test [6]; 91.3% in test [8]. The growth in test [7] was 81.3%.
Regarding `CCCC(CCC)NCC(O)c1cc(-c2ccc(C(F)(F)F)cc2)nc(C(F)(F)F)c1` (stereo unspecified), the growth in test [1] was -80.5% (active); in test [2] it was 48.2%; in test [3], -48.1% (active); in test [4], -56.6% (active); in test [5], -85.1% (active); in test [6], -70.8% (active). In addition, the growth in test [7] is -85.4% (active).
Consider `COc1ccc(C2C3=C(COC3=O)N(CCO)c3cc(OC)c(OC)cc32)cc1` (stereo unspecified), for which the growth in test [1] was 91.3%; in test [2], 100%; in test [3], 112%; in test [4] it was 101%; in test [5] it was 103%; in test [6], 103%. Further, the growth in test [7] was 106%.
For `F`, the growth in test [1] is 18.2% [6.87 mM]; in test [2], 5.2% [6.87 mM] (active); in test [3], -26.3% [6.87 mM] (active); in test [5] it was 30.7% [6.87 mM]; in test [6] it was 8.71% [6.87 mM] (active); in test [8], 24.4% [6.87 mM]. In addition, the growth in test [7] was 9.89% [6.87 mM] (active).
With `C/C(=N\NC(=S)N1CCCCC1)c1ccccn1`, the growth was 17.9% in test [1]; 29.4% in test [2]; 21.9% in test [4]; 12.8% in test [5]; 13.3% in test [6]; 34.8% in test [8]. Further, the growth in test [7] was 13%.
`COc1ccc(C2C3CCc4ccccc4C3=NN2C(=O)c2cc(OC)c(OC)c(OC)c2)cc1O` (stereo unspecified): the growth was 87% in test [1]; 89% in test [2]; 96.2% in test [3]; 95.8% in test [5]; 104% in test [6]; 110% in test [8]. The growth in test [7] is 109%.
Take `O=C1c2ccccc2C2N1CCC1CCc3ccccc3N12` (stereo unspecified): the growth in test [1] is 107%; in test [2], 88.1%; in test [4], 102%; in test [5] it was 96.4%; in test [6], 93.7%; in test [8], 110%. Besides, in test [7], the growth was 108%.
On to `CCC(=O)NC(O)C(Cl)(Cl)C(C)Cl` (stereo unspecified), for which the growth in test [1] was 85.4%; in test [3] it was 96.8%; in test [4], 105%; in test [5], 90.3%; in test [6], 103%; in test [8], 101%. For the same compound, the growth in test [7] is 103%.
As for `CCCCn1c(C)nc2cc(Nc3nc(Cl)nc4nc[nH]c34)ccc21`, the growth in test [1] is 39.3%; in test [2], 72.3%; in test [4], 90.4%; in test [5] it was 75.4%; in test [6], 83.6%; in test [8], 102%. Also, the growth in test [7] is 97.3%.
In the case of `O=C1OC(c2ccc(-c3ccccc3)cc2)=C/C1=C/c1c(Cl)cccc1Cl`, the growth is 91.3% in test [1]; 104% in test [3]; 95.9% in test [4]; 76% in test [5]; 63% in test [6]; 102% in test [8]. The growth in test [7] is 94.1%.
With `Clc1ccc2c(c1)-n1cccc1C(c1ccc3ccccc3c1)=NC2`, the growth is 76.5% in test [1]; 50.4% in test [3]; 88% in test [4]; 84.4% in test [5]; 66.4% in test [6]; 87.9% in test [8]. The growth in test [7] was 71.8%.
For the compound `O=C1C=CC(=O)N1CO`, the growth in test [1] is 132%; in test [2], 116%; in test [4], 115%; in test [5], 104%; in test [6], 104%; in test [8], 107%. Besides, in test [7], the growth is 128%.
As to `N#Cc1ccc(NC(=O)Nc2nc3ccc(OC(F)(F)F)cc3s2)cc1`, the growth was -10.3% (active) in test [1]; -25.6% (active) in test [3]; 13.6% in test [4]; 6.26% (active) in test [5]; -3.77% (active) in test [6]; -5.67% (active) in test [8]. In addition, the growth in test [7] is 10.5%.
